Measurements: PubChem BioAssay AID1159580 (chemical genetic matrix, 2015)
The whole screen tested about 5,500 compounds, of which about 2,000 (36%) were called active. Another 18% or so got no clear call; they are omitted. Rule as the data show it: active = normalized growth mostly below about 0.91 (no sharp cut-off); inconclusive = no clear call, values can overlap the other calls; inactive = mostly above about 0.92. The list shows a part of the results.

Experiment: chemical genetic growth profiling, strain panel (AID 1159580);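 also: tested at 20 µM; growth read once vehicle control cultures reached saturation at 30 °C; 1 = growth at the plate median or of vehicle wells; lower values mean less growth of the strain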
Conditions: growth OD

Measured: normalized growth

Cc1ccc2c(c1)C1(C)CCCC(C)(C(=O)O)C1CC2 (stereo unspecified)
inactive: S. cerevisiae deletion strains, locus YAL013W, strain DEP1, stronger effect = lower value 0.982 | S. cerevisiae deletion strains, locus YBR021W, strain FUR4, stronger effect = lower value 1.04 | S. cerevisiae deletion strains, locus YBR229C, strain ROT2, stronger effect = lower value 0.972 | S. cerevisiae deletion strains, locus YCL029C, strain bik1, stronger effect = lower value 0.998 | S. cerevisiae deletion strains, locus YDL035C, strain GPR1, stronger effect = lower value 0.99 | S. cerevisiae deletion strains, locus YDL074C, strain BRE1, stronger effect = lower value 0.951 | S. cerevisiae deletion strains, locus YDL101C, strain DUN1, stronger effect = lower value 0.975 | S. cerevisiae deletion strains, locus YDL134C, strain PPH21, stronger effect = lower value 0.992 | S. cerevisiae deletion strains, locus YDL185W, strain tfp1, stronger effect = lower value 0.95 | S. cerevisiae deletion strains, locus YDL192W, strain arf1, stronger effect = lower value 1 | S. cerevisiae deletion strains, locus YDR101C, strain arx1, stronger effect = lower value 1.01 | S. cerevisiae deletion strains, locus YDR150W, strain NUM1, stronger effect = lower value 0.992 | S. cerevisiae deletion strains, locus YDR162C, strain NBP2, stronger effect = lower value 0.907 | S. cerevisiae deletion strains, locus YDR318W, strain mcm21, stronger effect = lower value 1.02 | S. cerevisiae deletion strains, locus YDR388W, stronger effect = lower value 1.01 | S. cerevisiae deletion strains, locus YDR502C, strain sam2, stronger effect = lower value 0.984 | S. cerevisiae deletion strains, locus YEL061C, strain CIN8, stronger effect = lower value 0.993 | S. cerevisiae deletion strains, locus YER110C, stronger effect = lower value 0.991 | S. cerevisiae deletion strains, locus YER155C, strain BEM2, stronger effect = lower value 1.01 | S. cerevisiae deletion strains, locus YER167W, strain BCK2, stronger effect = lower value 1.01 | S. cerevisiae deletion strains, locus YGL078C, strain dbp3, stronger effect = lower value 0.96 | S. cerevisiae deletion strains, locus YGL086W, strain mad1, stronger effect = lower value 1.03 | S. cerevisiae deletion strains, locus YGL248W, strain PDE1, stronger effect = lower value 0.994 | S. cerevisiae deletion strains, locus YGR078C, strain PAC10, stronger effect = lower value 0.979 | S. cerevisiae deletion strains, locus YGR135W, strain pre9, stronger effect = lower value 0.96 | S. cerevisiae deletion strains, locus YGR229C, strain SMI1, stronger effect = lower value 0.979 | S. cerevisiae deletion strains, locus YGR252W, strain gcn5, stronger effect = lower value 1.06 | S. cerevisiae deletion strains, locus YHR030C, strain SLT2, stronger effect = lower value 1.02 | S. cerevisiae deletion strains, locus YHR079C, strain IRE1 (second series), stronger effect = lower value 1.01 | S. cerevisiae deletion strains, locus YHR094C, strain hxt1, stronger effect = lower value 0.996 | S. cerevisiae deletion strains, locus YHR129C, strain ARP1, stronger effect = lower value 1.01 | S. cerevisiae deletion strains, locus YHR200W, strain rpn10, stronger effect = lower value 1.01 | S. cerevisiae deletion strains, locus YIL066C, strain RNR3, stronger effect = lower value 0.994 | S. cerevisiae deletion strains, locus YIL073C, strain SPO22, stronger effect = lower value 1.03 | S. cerevisiae deletion strains, locus YIL125W, strain kgd1, stronger effect = lower value 0.986 | S. cerevisiae deletion strains, locus YIR030C, strain dcg1, stronger effect = lower value 0.998 | S. cerevisiae deletion strains, locus YJL095W, strain BCK1, stronger effect = lower value 1 | S. cerevisiae deletion strains, locus YJL134W, strain LCB3, stronger effect = lower value 1.01 | S. cerevisiae deletion strains, locus YJL168C, strain set2, stronger effect = lower value 1 | S. cerevisiae deletion strains, locus YJL187C, strain SWE1 (second series), stronger effect = lower value 0.968 | S. cerevisiae deletion strains, locus YJR043C, strain POL32, stronger effect = lower value 1.05 | S. cerevisiae deletion strains, locus YJR075W, strain HOC1, stronger effect = lower value 1.01 | S. cerevisiae deletion strains, locus YKL009W, strain mrt4, stronger effect = lower value 0.999 | S. cerevisiae deletion strains, locus YKL068W, stronger effect = lower value 0.982 | S. cerevisiae deletion strains, locus YKL085W, strain MDH1 (second series), stronger effect = lower value 0.997 | S. cerevisiae deletion strains, locus YKL085W, strain MDH1, stronger effect = lower value 0.997 | S. cerevisiae deletion strains, locus YKL190W, strain CNB1, stronger effect = lower value 0.989 | S. cerevisiae deletion strains, locus YKR001C, strain vps1, stronger effect = lower value 1.01 | S. cerevisiae deletion strains, locus YLR039C, strain RIC1, stronger effect = lower value 0.862 | S. cerevisiae deletion strains, locus YLR058C, strain SHM2, stronger effect = lower value 0.989 | S. cerevisiae deletion strains, locus YLR102C, strain apc9, stronger effect = lower value 0.989 | S. cerevisiae deletion strains, locus YLR262C, strain YPT6, stronger effect = lower value 0.806 | S. cerevisiae deletion strains, locus YLR268W, strain sec22, stronger effect = lower value 0.965 | S. cerevisiae deletion strains, locus YLR330W, strain CHS5, stronger effect = lower value 1 | S. cerevisiae deletion strains, locus YLR342W, strain FKS1 (second series), stronger effect = lower value 1.06 | S. cerevisiae deletion strains, locus YLR371W, strain rom2, stronger effect = lower value 1.02 | S. cerevisiae deletion strains, locus YLR418C, strain cdc73, stronger effect = lower value 0.967 | S. cerevisiae deletion strains, locus YML016C, strain PPZ1, stronger effect = lower value 0.998 | S. cerevisiae deletion strains, locus YML032C, strain rad52, stronger effect = lower value 1.03 | S. cerevisiae deletion strains, locus YML124C, strain tub3, stronger effect = lower value 1 | S. cerevisiae deletion strains, locus YMR078C, strain ctf18, stronger effect = lower value 0.994 | S. cerevisiae deletion strains, locus YMR223W, strain ubp8, stronger effect = lower value 1.03 | S. cerevisiae deletion strains, locus YMR263W, strain SAP30, stronger effect = lower value 0.973 | S. cerevisiae deletion strains, locus YMR307W, strain GAS1, stronger effect = lower value 0.976 | S. cerevisiae deletion strains, locus YNL067W, strain RPL9B, stronger effect = lower value 0.974 | S. cerevisiae deletion strains, locus YNL128W, strain TEP1, stronger effect = lower value 0.949 | S. cerevisiae deletion strains, locus YNL153C, strain GIM3, stronger effect = lower value 0.957 | S. cerevisiae deletion strains, locus YNL233W, strain BNI4, stronger effect = lower value 0.993 | S. cerevisiae deletion strains, locus YNL250W, strain rad50, stronger effect = lower value 0.972 | S. cerevisiae deletion strains, locus YNL271C, strain bni1, stronger effect = lower value 0.994 | S. cerevisiae deletion strains, locus YNL298W, strain CLA4, stronger effect = lower value 0.968 | S. cerevisiae deletion strains, locus YNL307C, strain MCK1, stronger effect = lower value 1.01 | S. cerevisiae deletion strains, locus YNL322C, strain KRE1, stronger effect = lower value 0.997 | S. cerevisiae deletion strains, locus YNR052C, strain pop2, stronger effect = lower value 1.02 | S. cerevisiae deletion strains, locus YOL006C, strain TOP1, stronger effect = lower value 0.956 | S. cerevisiae deletion strains, locus YOL012C, strain htz1 1.15 | S. cerevisiae deletion strains, locus YOL147C, strain pex11, stronger effect = lower value 1 | S. cerevisiae deletion strains, locus YOR061W, strain CKA2, stronger effect = lower value 0.973 | S. cerevisiae deletion strains, locus YOR069W, strain VPS5, stronger effect = lower value 1 | S. cerevisiae deletion strains, locus YOR136W, strain idh2, stronger effect = lower value 1.01 | S. cerevisiae deletion strains, locus YOR144C, strain elg1, stronger effect = lower value 1 | S. cerevisiae deletion strains, locus YOR184W, strain ser1, stronger effect = lower value 1.05 | S. cerevisiae deletion strains, locus YOR316C, strain cot1, stronger effect = lower value 0.999 | S. cerevisiae deletion strains, locus YPL055C, strain LGE1, stronger effect = lower value 0.946 | S. cerevisiae deletion strains, locus YPL241C, strain CIN2, stronger effect = lower value 0.997 | S. cerevisiae deletion strains, locus YPR119W, strain clb2, stronger effect = lower value 1 | S. cerevisiae deletion strains, locus YPR141C, strain kar3, stronger effect = lower value 0.939 | S. cerevisiae deletion strains, locus YPR163C, strain tif3, stronger effect = lower value 1 | S. cerevisiae deletion strains, locus YPR167C, strain met16, stronger effect = lower value 0.995 | S. cerevisiae deletion strains, strain wtn01, stronger effect = lower value 0.999 | S. cerevisiae strains, strain wild type, stronger effect = lower value 0.993
